Mdm2-MdmX inh: human Mdm2/MdmX binding inhibition. SaOS-2 split-luciferase Mdm2/MdmX complementation, luminescence. inhibition, % at 8 µM. 330,000 tested, 3% active. AID 485346;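 active = inhibition of at least 50% at 8 µM in the primary screen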
697 NFkB inh: lowers PMA/ionomycin-induced NF-kB signal in 697 B cells; 697 B-cell NF-kB luciferase reporter, 16 h; inhibition, % at 4 µM; 330,000 tested, 0.33% active; in the data active = inhibition above about 35%
aSyn UTR inh: 5' untranslated region of α-synuclein, MLPCN primary screen | inhibition, % (tested at 7.5 µM) | alpha-synuclein 5'UTR reporter, inhibitor activity | 300,000 tested, 0.82% active; in the data active = inhibition above about 60%; inconclusive = no clear call, values can overlap the other calls;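 note: H4 neuroglioblastoma cells stably carrying SNCA 5'UTR luciferase fusion; 0% = DMSO wells and 100% = positive control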
CSC inhib: cancer stem cell inhibition; 300,000 tested, 1.1% active; cancer stem cell-like cells viability, luminescence; inhibition, % at 7.5 µM; in the data active = inhibition above about 75%; inconclusive = no clear call, values can overlap the other calls; tested in HMLE shEcad cells
Jurkat NFkB inh: inhibitors of the PMA/ionomycin-induced NF-kB reporter in Jurkat cells; 330,000 tested, 0.53% active; PMA/ionomycin-induced NF-kB luciferase reporter, luminescence; AID 435003; inhibition, % at 4 µM; in the data active = inhibition above about 50%
Gli-Sufu antag: blocks Gli-Sufu signaling in a luciferase reporter | Sufu-KO-LIGHT fibroblasts, Gli luciferase reporter luminescence | inhibition, % at 5 µM | 340,000 tested, 0.74% active | AID 588413;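 active = inhibition above about 55%, limit read from the data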;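 note: 0% = DMSO-treated cells and 100% = wells with medium but no cells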
Mdm2-MdmX conf: human Mdm2/MdmX binding inhibition, confirmed; shares compounds with Mdm2-MdmX inh; inhibition, % at 8 µM; luminescent assay; 10,000 tested, 55% active; in the data active = inhibition above about 40%
FLuc counter: inhibits full-length luciferase, flagging false Mdm2/MdmX hits. shares compounds with Mdm2-MdmX inh. SaOS-2 full-length luciferase counterscreen, luminescence. inhibition, % at 8 µM. 6,200 tested, 77% active. AID 504607;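 active = mean inhibition at 8 µM reaching about 37%, which flags the compound as non-specific, limit read from the data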;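 note: p53-null SaOS-2 cells with luciferase driven by a doxycycline-inducible promoter; compound on cells about two nights before reading with doxycycline added after day one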
* hit, by the source's call; ? = inconclusive; nt = no result shown. Sampled rows, rich in hits. Any-hit rate of the full collection: about 4.5%.

SMILES	Mdm2-MdmX inh	697 NFkB inh	aSyn UTR inh	CSC inhib	Jurkat NFkB inh	Gli-Sufu antag	Mdm2-MdmX conf	others
CCOc1ccc(CC(=NCCc2ccccc2)C2=C(O)CC(C)(C)CC2=O)cc1OCC	-3.2	-17.2	18.2	3.6	-24.9	4.2	nt
CCCCC(=O)NS(=O)(=O)c1ccc(NS(C)(=O)=O)cc1	10.9	1.3	-2.4	-14.4	-2.5	-0.8	nt
O=C(C(=O)N1CCCC1)c1c(-c2ccccc2)[nH]c2ccccc12	-20.9	-0.9	-9.9	-7.8	-3.5	-4.0	nt
Cc1ccccc1-n1c(SCC(=O)Nc2ccccc2Cl)nc2n[nH]c(C)c2c1=N	65.8*	-22.5	38.1	15.5	11.8	27.8	11.9
Clc1ccc(C2=Nn3c(nnc3-c3cccs3)SC2)cc1	13.8	20.4	11.6	-7.0	8.3	15.1	nt
Cc1cccc(CNc2ncnc3ccc(-c4cccnc4)cc23)c1	10.3	-13.0	nt	nt	-75.1	3.3	nt
Cc1ccc(-c2csc3ncnc(SCC(=O)O)c23)cc1	12.2	22.1	-18.0	-14.7	-4.6	2.1	nt
O=C(c1ccc(S(=O)(=O)c2ccc(F)cc2)c([N+](=O)[O-])c1)N1CCCCCC1	56.3*	-5.7	-54.2	32.6	20.1	48.5	31.1	FLuc counter=30.1
COc1ccc(-c2cc(=O)oc3cc(OC(=O)C4CCCCC4)c(Cl)cc23)cc1	75.1*	-3.1	13.1	0.2	9.8	nt	83.5*	FLuc counter=52.4*
COc1cc(-n2c(=O)c3ccccc3n(CC(=O)c3ccccc3)c2=O)cc(OC)c1OC	83.1*	8.7	8.2	-14.4	9.3	4.3	3.5
C=CCn1c(SCC(=O)N(C)c2c(N)n(Cc3ccccc3)c(=O)[nH]c2=O)nnc1-c1ccccc1OC	13.9	7.1	-1.1	-7.7	8.6	-13.2	nt
COc1cc(/C=N/n2cnc3scc(-c4cccs4)c3c2=O)cc(OC)c1OC	61.3*	-59.6	8.7	54.9	31.9	18.6	35.5
CCn1c(=O)cc(OCC(=O)N2CCCC2)c2ccccc21	25.4	16.3	-4.6	-3.6	-14.0	5.7	nt
CCOC(=O)N1CCN(Cc2ccccc2Cl)CC1	2.2	-3.0	nt	-3.4	12.6	7.5	nt
N=c1c(C(=O)NCc2ccccc2)cc2c(=O)n3ccccc3nc2n1CCCN1CCOCC1	30.1	-13.6	nt	nt	34.8	4.5	nt
COc1cc(/C=C2/SC(=Nc3ccc(O)cc3)NC2=O)cc(OC)c1O	61.5*	-7.3	-45.2	nt	25.7	0.2	60.7*	FLuc counter=62.0*
N/C(=N\OC(=O)c1ccccc1Cl)c1ccncc1	-156.0	-87.0	-106.5	6.6	-92.5	-52.1	nt
COc1ccc(-c2cn[nH]c2-c2ccc(OCc3ccc([N+](=O)[O-])cc3)cc2O)cc1OC	30.4	-17.9	1.0	nt	35.3	15.2	nt
CCC1CCc2sc(C(=O)NCC(c3ccccc3OC)N3CCCC3)cc2C1 (centres undefined)	75.1*	-21.3	nt	-9.1	8.3	5.0	18.1
COc1cc2c(cc1NC(=O)CN(C)Cc1ccc(OC)c(OC)c1)oc1ccccc12	50.6*	4.6	-34.4	nt	34.0	21.9	59.0*	FLuc counter=58.0*
Fc1ccccc1C1c2[nH]c3ccccc3c2CCN1CCCn1cccn1 (centres undefined)	58.6*	-5.0	-29.2	-4.4	-8.5	4.3	22.2
Cc1ccc(CNC(=O)CS(=O)(=O)Cc2nc(-c3ccc(C)cc3)oc2C)cc1	-10.5	-25.8	0.6	-2.4	2.0	-0.6	nt
O=C1CCC([N+](=O)[O-])C(c2ccc(Cl)cc2)N1 (centres undefined)	-3.7	0.3	-1.9	7.3	-14.1	-3.7	nt
CCc1cc(-c2nc(N)ncc2-c2csc(C)n2)c(O)cc1OC	4.6	-17.0	10.3	-8.9	3.8	0.2	nt
CCCC1(CCC)NC(=O)N(CC(=O)Nc2ccc(Cl)c(S(=O)(=O)N3CCOCC3)c2)C1=O	26.4	-26.6	nt	nt	19.5	1.9	nt
Cc1cc(NC(c2cccnc2)c2ccc3cccnc3c2O)no1 (centres undefined)	74.0*	-10.2	77.3*	nt	16.4	-2.5	68.2*	FLuc counter=40.3*
c1ccc(C2=Nn3c(nnc3-c3cc(-c4ccccc4)n[nH]3)SC2)cc1	78.5*	-40.1	-25.2	20.1	-11.7	0.2	21.4

Screens as filed in PubChem.
